The list is not random: actives were taken first. Their share in the collection is about 5.1%.
KCC2 mod = KCC2 cotransporter modulators, thallium flux, primary screen, cell-based, HEK293 KCC2, FluoZin-2 fluorescence, MLSMR; Solute carrier family 12 member 5 (Homo sapiens), Q9H2X9; KCC2 cells, thallium flux FluoZin-2 fluorescence; B-score of Tl+ flux slope (higher = more flux/activation; lower = inhibition) at 10 µM; 190,000 compounds, 2.2% hits; AID 1456, 2008;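 active means thallium flux slope and its plate-corrected score both differing from the plate sample mean at a set confidence after two filtering rounds, in either direction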;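 further: slope of fluorescence scaled to starting intensity during 10 to 20 s after thallium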
Target sequence (Q9H2X9 whole entry, looked up): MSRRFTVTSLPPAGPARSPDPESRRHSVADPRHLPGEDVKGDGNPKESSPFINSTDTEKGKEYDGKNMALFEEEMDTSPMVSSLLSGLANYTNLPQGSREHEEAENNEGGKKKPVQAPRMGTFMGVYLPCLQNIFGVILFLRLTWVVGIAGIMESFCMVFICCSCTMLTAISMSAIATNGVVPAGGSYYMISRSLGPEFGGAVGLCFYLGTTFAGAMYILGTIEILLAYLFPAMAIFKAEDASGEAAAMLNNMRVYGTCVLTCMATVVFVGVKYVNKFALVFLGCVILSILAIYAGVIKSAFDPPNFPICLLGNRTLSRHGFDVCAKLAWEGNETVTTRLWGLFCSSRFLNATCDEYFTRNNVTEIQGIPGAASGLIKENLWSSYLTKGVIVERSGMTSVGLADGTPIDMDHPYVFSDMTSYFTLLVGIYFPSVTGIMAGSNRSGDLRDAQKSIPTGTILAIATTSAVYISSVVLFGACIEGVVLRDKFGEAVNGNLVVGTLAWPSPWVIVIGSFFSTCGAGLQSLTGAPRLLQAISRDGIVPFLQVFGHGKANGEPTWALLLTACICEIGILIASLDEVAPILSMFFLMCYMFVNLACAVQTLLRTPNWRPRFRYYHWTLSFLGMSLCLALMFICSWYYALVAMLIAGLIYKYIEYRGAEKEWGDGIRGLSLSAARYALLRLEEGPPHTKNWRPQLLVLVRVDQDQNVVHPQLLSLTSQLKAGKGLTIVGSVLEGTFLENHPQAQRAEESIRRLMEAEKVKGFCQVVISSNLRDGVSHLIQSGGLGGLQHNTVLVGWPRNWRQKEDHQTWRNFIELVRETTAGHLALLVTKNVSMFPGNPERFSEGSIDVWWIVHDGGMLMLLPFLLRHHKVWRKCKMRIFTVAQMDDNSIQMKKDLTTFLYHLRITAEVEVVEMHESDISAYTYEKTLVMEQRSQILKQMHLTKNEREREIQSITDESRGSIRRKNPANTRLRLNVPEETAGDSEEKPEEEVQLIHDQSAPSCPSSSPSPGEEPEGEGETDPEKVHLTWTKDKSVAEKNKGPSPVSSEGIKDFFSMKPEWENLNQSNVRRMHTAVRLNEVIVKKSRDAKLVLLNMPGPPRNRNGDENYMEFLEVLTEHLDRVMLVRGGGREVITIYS
S1P3 antag = S1P3 receptor antagonists, primary screen, cell-based; AID 485, 2006; 170,000 compounds, 0.27% hits; CHO S1P3 NFAT-BLA reporter, FRET fluorescence, antagonist mode; inhibition, % at 4.98 µM;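 active means inhibition above the plate cutoff, the mean inhibition of test wells on that plate plus 3 SD, cut at about 28% in these data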;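 further: cells challenged with S1P at its EC80 of 0.8 µM; blue over green emission ratio from cleaved BLA substrate after 4 h stimulation; 0% = S1P-stimulated wells and 100% = unstimulated DMSO-only wells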
RAM network inh = inhibitors of the yeast RAM network, primary screen, dse1pr::URA3 reporter, 5-FOA selection; S. cerevisiae dse1pr::URA3 reporter, 5-FOA growth OD615, 2 d; analog-sensitive cbk1-as2 kinase mutant strain; inhibition, % at 50 µM; 190,000 compounds, 1.8% hits;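 active means inhibition above a set limit, 3 SD over mean compound inhibition, cut at about 8.4% in these data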;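 further: 0% = DMSO-only wells with no growth and 100% = 10 µM 1-NA-PP1 full growth; inhibition rescues growth on 5-FOA so higher OD means more RAM inhibition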
S1P4 antag = S1P4 receptor antagonists, primary screen, cell-based; Sphingosine 1-phosphate receptor 4 (Homo sapiens), O95977; S1P4-expressing cells, antagonist mode, reporter read-out; inhibition, % at 4.98 µM; 220,000 compounds, 0.26% hits; in the data active means inhibition above about 29%;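 further: 0% = wells stimulated with agonist and 100% = vehicle wells without agonist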
ROMK mod = ROMK potassium channel modulators, primary screen, cell-based, thallium flux, MLSMR library; ATP-sensitive inward rectifier potassium channel 1 (Homo sapiens), P48048; AID 1918, 2009; 130,000 compounds, 2% hits; Tet-inducible ROMK, thallium flux fluorescence; actives lie on both sides; B-score at 10 µM;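 active means signal ratio slope over the read window, or its plate-corrected B-score, at least 3 SD from the plate mean, either direction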;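 further: B-score of the F/F0 ratio slope over 7 to 12 s after thallium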
S1P4 ag = S1P4 receptor agonists, primary screen, cell-based; Sphingosine 1-phosphate receptor 4 (Homo sapiens), O95977; S1P4-expressing cell line, agonist reporter assay; activation, % at 4.98 µM; 220,000 compounds, 0.35% hits; in the data active means activation above about 11%;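 further: 0% = DMSO vehicle and 100% = reference agonist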
KCC2 secondary = KCC2 modulators in sodium-free buffer, confirmation, cell-based, HEK293 KCC2, thallium flux, secondary assay. shares compounds with KCC2 mod. FluoZin2 fluorescence; stronger effect = higher value. normalised thallium flux (F/F0 slope) at 10 µM. 3,700 compounds, 15% hits. AID 1713, 2009;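 active means thallium flux slope above the same plate's solvent-only control mean plus 3 SD; inconclusive means the two replicate wells disagree; inactive means no significant difference from solvent-only control wells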
KCC2 bumet counter = thallium flux persisting under bumetanide in KCC2 cells, confirmation, counter-screen for KCC2 modulator project, cell-based, HEK293 KCC2, FluoZin2, secondary assay 3; HEK293-KCC2 + bumetanide/ouabain; stronger effect = higher value; normalized thallium flux at 10 µM; AID 1714, 2009; shares compounds with KCC2 mod; 3,700 compounds, 49% hits;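 active means thallium entry rate above the same plate's blocked-transporter control wells by more than 3 SD; inconclusive means the two repeat wells disagree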;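 further: raw slope of fluorescence over initial fluorescence between 10 and 20 s after thallium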
KCC2 sec2 = KCC2 modulators without ouabain present, confirmation, cell-based, HEK293 KCC2, thallium flux, FluoZin2, secondary assay 2; shares compounds with KCC2 mod; thallium flux FluoZin2 fluorescence; actives lie on both sides; F/F0 rise rate, 10–20 s post-thallium; normalized thallium flux at 10 µM; 3,700 compounds, 23% hits; AID 1715, 2009;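 active means thallium flux slope more than 3 SD above or below the plate's solvent-only control mean, mostly below; inconclusive means the two repeat wells disagreed; inactive means no significant shift from solvent-only controls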;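 further: raw slope with 0.1% DMSO as baseline and bumetanide as block control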
HEK293 Tl flux = thallium flux modulation in parental HEK cells, confirmation, counter-screen for KCC2 modulator project, cell-based, counterscreen 1; shares compounds with KCC2 mod; HEK293 parental cells, thallium flux FluoZin2, ouabain; baseline-ratio fluorescence slope, 10–20 s after thallium; thallium flux rate (normalised fluorescence) at 10 µM; 3,700 compounds, 46% hits; AID 1716, 2009;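 active means thallium flux rate significantly above the same plate's solvent-only control wells, beyond their mean plus 3 SD; inconclusive means the two replicate wells gave conflicting results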
KCC2 ouabain = KCC2 inhibitors and activators, ouabain retest, confirmation, HEK-KCC2 cells; HEK293-KCC2, thallium flux FluoZin2 fluorescence; bidirectional: low = inhibitor, high = activator; shares compounds with KCC2 mod; raw Tl+ flux slope (below DMSO = inhibition, above = activation) at 10 µM; 3,700 compounds, 48% hits;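 active means thallium flux slope beyond 3 SD from same-plate DMSO control mean in most replicates, usually higher, sometimes lower; inconclusive means repeat tests gave conflicting results; inactive means no significant difference from controls in most replicates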;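 further: slope of initial-normalized fluorescence between seconds 10 and 20 after thallium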
HEK counter2 = native HEK Tl+ uptake effects, second counter-screen – HEK cells, counterscreen 2, counter-screen for KCC2 modulator project, confirmation | 3,700 compounds, 33% hits | HEK293 parental, thallium flux FluoZin-2 fluorescence slope | thallium flux slope at 10 µM | shares compounds with KCC2 mod;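 active means thallium flux slope above the same plate's solvent-control mean plus 3 SD in both duplicate wells; inconclusive means duplicate wells that disagreed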;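 further: run without ouabain in cells lacking the KCC2 cotransporter; slope of fluorescence scaled to its starting value between 10 and 20 s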
An asterisk follows results filed as active; ? = inconclusive; · = not tested or not shown.

SMILES	KCC2 mod	S1P3 antag	RAM network inh	S1P4 antag	ROMK mod	S1P4 ag	KCC2 secondary	KCC2 bumet counter	KCC2 sec2	HEK293 Tl flux	KCC2 ouabain	HEK counter2
Cc1cc([N+](=O)[O-])nn1CC(=O)NCCc1c[nH]c2ccccc12	-0.0609	-22.2	1.5	9.3	-0.191	1.3	·	·	·	·	·	·
Cc1nnn(-c2nonc2N)c1C(=O)N/N=C/c1ccccc1O	1.15	-15.1	2.2	-2.9	·	3.1	·	·	·	·	·	·
CCCS(=O)(=O)N1CCC(C(=O)N2CCC(Cc3ccccc3)CC2)CC1	·	-25.6	0.0	-12.8	0.653	-0.5	0.00762	0.00664	0.0288	0.00751	0.0284*	0.0103
COCC(C)n1c(SCC(=O)N(C)C2CCS(=O)(=O)C2)nc2ccccc2c1=O (stereo unspecified)	0.774	3.8	2.7	6.4	0.324	0.4	·	·	·	·	·	·
Cc1ccc(CSCCNC(=O)c2ccc(C)cc2)cc1	-3.8*	8.8	3.9	0.0	-0.902	0.8	0.00658	0.00468	0.0239*	0.00773	0.0164*	0.0103
O=C(COC(=O)CCCSc1nc2ccccc2[nH]1)NC(=O)NC1CCCC1	-0.897	·	-0.5	-9.1	·	-1.8	0.00923	0.00526	0.0332	?	0.0203	0.0102
O=C(CN1C(=O)C2C3CC(C(Br)C3Br)C2C1=O)N1CCN(Cc2ccccc2)CC1 (stereo unspecified)	-0.116	7.9	·	-15.0	·	-1.1	·	·	·	·	·	·
O=C(NCc1cccnc1)c1ccc(-c2ccc(Cl)cc2)o1	·	-12.6	1.8	-10.5	·	-0.5	·	·	·	·	·	·
COc1ccc(NC(=O)COc2ccc(/C=N/O)cc2OC)cc1	-1.13	-0.8	-0.4	1.6	-0.0355	2.0	·	·	·	·	·	·
Cc1nc(NC(=S)NC(=O)c2cccs2)ccc1Br	36.1*	12.8	5.0	-17.4	-0.15	0.3	0.0139*	0.115*	0.0341	0.0381*	0.0416*	0.0123*
Cc1[nH][nH]c(=O)c1C(c1ccc(-c2ccc(C(=O)O)cc2)o1)c1c(C)[nH][nH]c1=O	-0.157	-17.6	0.3	-8.9	0.947	-0.2	·	·	·	·	·	·
CC1Cc2ccccc2N1CC(=O)Nc1ccc(S(=O)(=O)N(C)C)cc1 (stereo unspecified)	-3.87*	6.9	·	-4.0	·	-2.3	0.00831	0.00696	0.0287	0.00763	0.0222	?
Clc1cc(Cl)cc(CSc2nnc(-c3sccc3-n3cccc3)o2)c1	·	·	8.1	-13.0	·	-1.2	·	·	·	·	·	·

Screens: PubChem BioAssay, several laboratories
